# Results taken from PubChem BioAssay (NCATS).
# A number with no mark means an inactive call. Results filed as inconclusive are left out. Where a call stands in place of a potency, no number is given. Active and inactive are the calls of the source. Unless noted, the call rests on the fitted dose curve; in most records, active means well fitted curve in the direction sought with a large enough effect; inconclusive means small, poorly fitted or top-dose-only effect, or another doubt; inactive means no such curve, though single readings can be large; an effect the other way counts as inactive or inconclusive.
# Legend:
# [1] = target: Rap guanine nucleotide exchange factor 4 (Homo sapiens) (UniProt Q8WZA2); experiment: Confirmatory qHTS for agonist of cAMP-regulated guanine nucleotide exchange factor 4 (EPAC2) (AID 1645884);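 further: nucleotide exchange releases bodipy-GDP from Rap1 and this lowers its fluorescence; nearly all actives have a fitted effect of over 65% in size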; further: potency means the concentration at half of the fitted maximal effect
# Sequence of Rap guanine nucleotide exchange factor 4 (Homo sapiens) (Q8WZA2 whole entry, looked up): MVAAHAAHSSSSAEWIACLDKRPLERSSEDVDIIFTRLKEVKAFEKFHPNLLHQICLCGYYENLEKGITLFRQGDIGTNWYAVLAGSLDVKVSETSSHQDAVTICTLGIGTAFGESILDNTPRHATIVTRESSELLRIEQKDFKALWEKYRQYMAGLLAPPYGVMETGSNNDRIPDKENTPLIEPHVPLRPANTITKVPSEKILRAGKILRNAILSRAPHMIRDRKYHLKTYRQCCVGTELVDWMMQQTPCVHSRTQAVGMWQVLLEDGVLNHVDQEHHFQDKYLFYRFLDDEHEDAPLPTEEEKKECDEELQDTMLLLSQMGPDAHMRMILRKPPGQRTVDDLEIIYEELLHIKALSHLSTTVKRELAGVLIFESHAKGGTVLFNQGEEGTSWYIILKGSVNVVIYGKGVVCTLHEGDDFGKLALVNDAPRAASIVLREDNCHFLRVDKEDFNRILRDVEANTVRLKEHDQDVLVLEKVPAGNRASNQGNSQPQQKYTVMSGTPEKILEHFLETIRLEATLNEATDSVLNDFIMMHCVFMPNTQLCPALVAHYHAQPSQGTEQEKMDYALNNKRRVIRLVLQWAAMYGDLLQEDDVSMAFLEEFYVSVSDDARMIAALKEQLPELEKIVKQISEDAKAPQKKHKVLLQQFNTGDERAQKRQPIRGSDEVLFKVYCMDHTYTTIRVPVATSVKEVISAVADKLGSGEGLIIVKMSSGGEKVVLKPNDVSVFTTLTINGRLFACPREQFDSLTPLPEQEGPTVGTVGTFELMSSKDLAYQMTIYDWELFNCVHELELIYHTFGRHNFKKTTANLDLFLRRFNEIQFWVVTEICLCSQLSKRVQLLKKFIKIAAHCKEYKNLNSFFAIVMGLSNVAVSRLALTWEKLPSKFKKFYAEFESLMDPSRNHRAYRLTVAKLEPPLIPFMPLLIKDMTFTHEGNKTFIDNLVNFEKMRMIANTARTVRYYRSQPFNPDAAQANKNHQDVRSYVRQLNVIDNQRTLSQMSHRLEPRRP
# [2] = target: Rap guanine nucleotide exchange factor 4 (Homo sapiens) (UniProt Q8WZA2); experiment: Confirmatory qHTS for antagonist of cAMP-regulated guanine nucleotide exchange factor 4 (EPAC2) (AID 1645885); further: nearly all actives have a fitted effect of over 25% in size; further: potency means the concentration at half of the fitted maximal effect
# [3] = target: Rap guanine nucleotide exchange factor 3 (Homo sapiens) (UniProt O95398); experiment: Counterscreen qHTS for antagonist of cAMP-regulated guanine nucleotide exchange factor 3 (EPAC1) (AID 1645888);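 further: fluorescence loss as bound BODIPY-GDP is released from Rap1B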
# Sequence of Rap guanine nucleotide exchange factor 3 (Homo sapiens) (O95398 whole entry, looked up): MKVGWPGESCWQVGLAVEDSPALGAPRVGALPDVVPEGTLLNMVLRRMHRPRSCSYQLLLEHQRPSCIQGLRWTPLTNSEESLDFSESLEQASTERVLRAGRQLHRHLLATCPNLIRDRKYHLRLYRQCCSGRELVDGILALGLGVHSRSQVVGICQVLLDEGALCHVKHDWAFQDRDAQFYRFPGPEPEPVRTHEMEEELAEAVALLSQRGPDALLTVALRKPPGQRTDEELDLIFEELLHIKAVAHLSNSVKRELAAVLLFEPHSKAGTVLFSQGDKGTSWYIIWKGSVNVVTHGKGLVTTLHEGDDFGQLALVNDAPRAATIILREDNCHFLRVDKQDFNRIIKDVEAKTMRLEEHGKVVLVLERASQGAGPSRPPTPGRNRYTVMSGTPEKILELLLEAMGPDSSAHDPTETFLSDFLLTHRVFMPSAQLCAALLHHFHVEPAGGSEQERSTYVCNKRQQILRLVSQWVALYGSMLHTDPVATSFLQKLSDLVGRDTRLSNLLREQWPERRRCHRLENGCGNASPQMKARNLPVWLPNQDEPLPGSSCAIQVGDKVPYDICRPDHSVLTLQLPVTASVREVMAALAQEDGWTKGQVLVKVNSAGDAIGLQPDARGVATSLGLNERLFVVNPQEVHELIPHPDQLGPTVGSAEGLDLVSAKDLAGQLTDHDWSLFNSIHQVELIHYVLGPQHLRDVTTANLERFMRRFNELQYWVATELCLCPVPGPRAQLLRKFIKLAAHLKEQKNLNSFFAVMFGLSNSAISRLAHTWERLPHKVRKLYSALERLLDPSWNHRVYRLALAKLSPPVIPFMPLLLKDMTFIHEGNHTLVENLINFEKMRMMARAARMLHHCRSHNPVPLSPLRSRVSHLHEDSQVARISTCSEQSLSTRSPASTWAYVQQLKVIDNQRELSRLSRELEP
# Procedure, shortened: (§1)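 Rap1B-BODIPY-GDP 250 nM + GDP 50 uM; cpds 7-pt, final 9.74 nM–152 uM (activator mode) or from 7.32 nM upwards (inhibitor mode); RT; FI 480/540 nm at 5 and 30 min, then ± cAMP, reread.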
# [4] = target: Rap guanine nucleotide exchange factor 3 (Homo sapiens) (UniProt O95398); experiment: Confirmatory qHTS for agonist of cAMP-regulated guanine nucleotide exchange factor 3 (EPAC1) (AID 1645881);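 further: EPAC1 catalysed release of BODIPY-GDP from Rap1B seen as fluorescence loss; nearly all actives have a fitted effect of over 75% in size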
# [5] = target: Rap guanine nucleotide exchange factor 3 (Homo sapiens) (UniProt O95398); experiment: Counterscreen qHTS for agonist of cAMP-regulated guanine nucleotide exchange factor 3 (EPAC1) (AID 1645889); further: nearly all actives have a fitted effect of over 40% in size
# Procedure, shortened: as §1
# [6] = target: Cytochrome P450 1A2 (Homo sapiens) (UniProt P05177); experiment: p450-cyp1a2 (AID 410; calls by dose curve; further: potency means the concentration at half of the fitted maximal effect)
# Procedure, shortened: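 20nM CYP1A2, 100uM Luciferin-ME (=Km), 100mM KPO4; cpd 10 min RT; +NADPH regen, 60 min RT; stop/detect 20 min; luminescence. Normalized to furafylline 57 uM = full inhibition.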
# [7] = target: Glucocorticoid receptor (Homo sapiens) (UniProt P04150); experiment: GR-GFP Redistribution (AID 450;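 active means compounds whose dose series gives a full or clear partial fitted curve of increased nuclear translocation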; further: potency means the concentration at half of the fitted maximal effect); settings: U2OS GR-GFP nuclear translocation, laser cytometry, 2 h
# Sequence of Glucocorticoid receptor (Homo sapiens) (P04150 whole entry, looked up, the tested form may be a part): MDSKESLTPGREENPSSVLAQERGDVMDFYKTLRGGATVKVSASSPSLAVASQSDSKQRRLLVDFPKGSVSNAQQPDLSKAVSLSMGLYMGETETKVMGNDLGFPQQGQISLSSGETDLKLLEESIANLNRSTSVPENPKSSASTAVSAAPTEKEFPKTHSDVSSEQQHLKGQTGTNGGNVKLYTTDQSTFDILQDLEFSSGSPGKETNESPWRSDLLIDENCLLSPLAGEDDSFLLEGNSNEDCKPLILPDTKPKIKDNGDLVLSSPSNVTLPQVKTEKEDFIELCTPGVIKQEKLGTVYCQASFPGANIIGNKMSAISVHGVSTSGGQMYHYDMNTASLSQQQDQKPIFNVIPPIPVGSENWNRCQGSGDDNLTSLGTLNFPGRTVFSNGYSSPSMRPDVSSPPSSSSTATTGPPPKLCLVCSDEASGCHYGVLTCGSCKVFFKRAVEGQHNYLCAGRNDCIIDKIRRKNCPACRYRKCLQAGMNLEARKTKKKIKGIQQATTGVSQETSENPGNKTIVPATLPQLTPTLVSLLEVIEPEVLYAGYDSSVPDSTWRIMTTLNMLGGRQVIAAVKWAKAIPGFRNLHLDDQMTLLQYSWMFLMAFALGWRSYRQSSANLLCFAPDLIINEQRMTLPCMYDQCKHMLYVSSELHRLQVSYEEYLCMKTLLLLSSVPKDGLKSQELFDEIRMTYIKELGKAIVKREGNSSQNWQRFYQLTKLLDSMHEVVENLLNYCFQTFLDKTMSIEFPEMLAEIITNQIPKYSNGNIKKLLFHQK
# [8] = target: Glucocorticoid receptor (Homo sapiens) (UniProt P04150); experiment: GR-EFC Redistribution (AID 451; calls by dose curve; further: potency means the concentration at half of the fitted maximal effect); settings: CHO-K1 GR-EFC translocation, beta-gal luminescence, 2 h
# Procedure, shortened: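 Translocation of GR-ED fusion to nuclear EA restores b-gal, read by luminescence after 1 h room-temperature detection. Engineered CHO-K1 biosensor cells, 1,000/well, exposed 2 h at 37 C to titrations up to 46 uM final.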
# [9] = target: Mitogen-activated protein kinase 10 (Mus musculus) (UniProt Q61831); experiment: JNK3 AlphaScreen Assay (AID 530; active means well fitted curve in either direction with a large enough effect, not every such curve was filed as active;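 further: kinase came from lysate of stimulated human HepG2 cells; signal reports phosphorylation of biotinylated GST-cJun 1-79 at Ser73 with 10 µM ATP; series mostly up to about 57 µM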)
# Procedure, shortened: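 Kinase buffer: 20 mM Tris-HCl pH 7.6, 10 mM MgCl2, 1 mM DTT, 0.1 mM Na3VO4, 0.01% Tween-20; ATP 10 uM. Substrate biotin-GST-cJun(1-79), enzyme from activated HepG2 lysates. Detection by Ser73 phospho-antibody AlphaScreen.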
# [10] = target: 3',5'-cyclic-AMP phosphodiesterase 4B (Homo sapiens) (UniProt Q07343); experiment: qHTS Assay for Inhibitors of PDE-IV (AID 607; active means well fitted activation curve with a large enough effect in the main read-out, with a control signal flat, not every such curve was filed as active)
# Sequence of 3',5'-cyclic-AMP phosphodiesterase 4B (Homo sapiens) (Q07343 whole entry, looked up): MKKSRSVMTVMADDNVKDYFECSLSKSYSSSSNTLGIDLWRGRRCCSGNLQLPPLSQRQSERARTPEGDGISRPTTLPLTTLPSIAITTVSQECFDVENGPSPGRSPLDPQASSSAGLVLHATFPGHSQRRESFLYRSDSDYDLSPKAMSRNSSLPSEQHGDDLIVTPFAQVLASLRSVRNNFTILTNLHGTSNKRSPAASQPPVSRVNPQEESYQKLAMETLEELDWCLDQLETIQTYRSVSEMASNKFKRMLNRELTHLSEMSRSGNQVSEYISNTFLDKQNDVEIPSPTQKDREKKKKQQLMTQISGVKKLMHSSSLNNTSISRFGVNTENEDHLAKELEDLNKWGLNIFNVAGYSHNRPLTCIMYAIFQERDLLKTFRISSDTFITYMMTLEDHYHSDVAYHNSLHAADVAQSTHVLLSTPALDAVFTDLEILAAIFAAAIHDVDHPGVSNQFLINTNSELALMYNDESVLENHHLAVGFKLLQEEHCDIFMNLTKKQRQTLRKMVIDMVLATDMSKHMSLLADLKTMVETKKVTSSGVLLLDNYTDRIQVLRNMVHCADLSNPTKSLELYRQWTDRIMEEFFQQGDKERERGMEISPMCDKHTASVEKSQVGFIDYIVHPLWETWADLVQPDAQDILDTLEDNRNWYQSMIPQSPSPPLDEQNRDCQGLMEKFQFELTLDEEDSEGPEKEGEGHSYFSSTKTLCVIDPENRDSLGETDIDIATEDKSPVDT
# Procedure, shortened: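 ACTOne HEK293 cells carry a modified cAMP-gated CNG channel and express endogenous PDE4; plated 1000 cells/well, compounds up to 22.9 uM final. Membrane-potential dye fluorescence (ex 535/em 590) was read; parental cells received 10 uM forskolin + 100 uM RO 20-1724.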
# [11] = target: Cytochrome P450 2C9 (Homo sapiens) (UniProt P11712); experiment: qHTS Assay for Inhibitors and Substrates of Cytochrome P450 2C9 (AID 883); further: nearly all actives have a fitted effect of over 60% in size
# Sequence of Cytochrome P450 2C9 (Homo sapiens) (P11712 whole entry, looked up): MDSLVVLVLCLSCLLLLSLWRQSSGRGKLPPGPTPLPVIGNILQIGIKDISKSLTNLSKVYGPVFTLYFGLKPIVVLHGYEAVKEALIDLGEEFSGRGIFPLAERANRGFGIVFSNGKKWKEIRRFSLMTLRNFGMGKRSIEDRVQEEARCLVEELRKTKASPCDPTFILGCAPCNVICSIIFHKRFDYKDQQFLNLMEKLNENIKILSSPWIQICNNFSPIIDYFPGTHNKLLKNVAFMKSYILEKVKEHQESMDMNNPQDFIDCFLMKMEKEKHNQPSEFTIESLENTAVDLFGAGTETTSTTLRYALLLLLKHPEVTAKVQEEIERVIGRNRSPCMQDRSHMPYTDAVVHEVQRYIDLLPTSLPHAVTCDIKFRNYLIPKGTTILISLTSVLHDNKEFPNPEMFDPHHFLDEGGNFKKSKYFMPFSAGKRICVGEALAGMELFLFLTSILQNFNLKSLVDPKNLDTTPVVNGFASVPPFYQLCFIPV
# Procedure, shortened: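 Turnover of Luciferin-H (100uM, KM) by 10nM human CYP2C9 was measured over 60 min at 37C with NADPH regeneration; inhibitors and some substrates reduce luminescence. Data normalized to sulphaphenazole 57uM.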
# [12] = target: Cytochrome P450 3A4 (Homo sapiens) (UniProt P08684); experiment: qHTS Assay for Activators of Cytochrome P450 3A4 (AID 885); further: nearly all actives have a fitted effect of over 65% in size
# Sequence of Cytochrome P450 3A4 (Homo sapiens) (P08684 whole entry, looked up): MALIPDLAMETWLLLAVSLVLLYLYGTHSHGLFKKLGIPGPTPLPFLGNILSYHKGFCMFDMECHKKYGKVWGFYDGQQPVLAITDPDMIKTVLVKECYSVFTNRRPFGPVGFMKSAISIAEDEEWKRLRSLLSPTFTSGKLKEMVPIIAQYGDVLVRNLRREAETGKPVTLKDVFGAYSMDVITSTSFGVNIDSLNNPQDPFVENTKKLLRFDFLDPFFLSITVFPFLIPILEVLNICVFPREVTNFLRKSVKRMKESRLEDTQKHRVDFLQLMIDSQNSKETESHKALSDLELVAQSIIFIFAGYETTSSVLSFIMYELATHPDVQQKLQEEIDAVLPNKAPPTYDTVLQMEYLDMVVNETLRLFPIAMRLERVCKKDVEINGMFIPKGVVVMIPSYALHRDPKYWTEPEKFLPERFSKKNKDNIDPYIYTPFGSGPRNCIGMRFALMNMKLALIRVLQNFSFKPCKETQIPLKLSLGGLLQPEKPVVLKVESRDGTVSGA
# Procedure, shortened: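 CYP3A4 activity: Luciferin-PPXE O-dealkylation, 25uM substrate, 200mM KPO4, RT throughout. Read-out is luciferase luminescence; higher values reflect activation.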
# [13] = target: Cytochrome P450 2D6 (Homo sapiens) (UniProt P10635); experiment: qHTS Assay for Inhibitors and Substrates of Cytochrome P450 2D6 (AID 891);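 further: luciferin methyl ether substrate demethylated by CYP2D6 with NADPH regeneration; nearly all actives have a fitted effect of over 60% in size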
# Sequence of Cytochrome P450 2D6 (Homo sapiens) (P10635 whole entry, looked up): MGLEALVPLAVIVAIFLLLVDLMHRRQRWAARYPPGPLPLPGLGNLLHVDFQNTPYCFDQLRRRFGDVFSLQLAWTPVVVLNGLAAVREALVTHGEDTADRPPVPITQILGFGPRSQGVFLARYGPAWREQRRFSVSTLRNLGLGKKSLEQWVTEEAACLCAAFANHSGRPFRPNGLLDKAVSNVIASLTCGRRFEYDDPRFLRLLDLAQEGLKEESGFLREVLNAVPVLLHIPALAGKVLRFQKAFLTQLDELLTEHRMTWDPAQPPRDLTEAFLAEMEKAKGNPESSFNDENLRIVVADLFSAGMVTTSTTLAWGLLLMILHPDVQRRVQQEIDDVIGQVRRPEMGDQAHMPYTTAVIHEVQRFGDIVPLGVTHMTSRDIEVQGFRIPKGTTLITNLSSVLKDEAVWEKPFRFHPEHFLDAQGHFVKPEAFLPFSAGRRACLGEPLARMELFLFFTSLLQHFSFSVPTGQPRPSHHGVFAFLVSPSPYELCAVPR
# Procedure, shortened: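 Luminescent read-out of luciferin formed by 5 nM human CYP2D6 demethylating 30 uM Luciferin-ME EGE (Km level) over 60 min at room temperature after NADPH regeneration addition. Data normalized to full inhibition by 1.43 uM quinidine.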
# [14] = target: Cytochrome P450 2C19 (Homo sapiens) (UniProt P33261); experiment: qHTS Assay for Inhibitors and Substrates of Cytochrome P450 2C19 (AID 899); further: nearly all actives have a fitted effect of over 60% in size
# Procedure, shortened: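 Reactions contain 5nM enzyme, 10uM Luciferin-H EGE (KM) and 50mM KPO4; compound preincubates 10 min at 37C, NADPH regeneration starts turnover for 60 min. Luminescence after detection reagent gives activity.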
# [15] = target: DNA dC->dU-editing enzyme APOBEC-3G (Homo sapiens) (UniProt Q9HC16); experiment: qHTS for inhibitors of Vif-A3G interactions: Validation (AID 588379)
# Procedure, shortened: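 Yellow fluorescence (Ex 488, Em 500-530) of Vif-coexpressing HeLa A3G-eYFP cells, scanned by Acumen cytometer, reports blocked A3G degradation. Cells plated at 700/well overnight at 37 deg C before compound addition, then a further overnight compound incubation at 37 deg C.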
compound,measurement,setting,value
Cc1nc2c3cc(F)ccc3n(Cc3ccccc3F)c2s1,activation,[1],"1.97% [at 17.1 µM, percent relative to cAMP agonist control]"
same,Potency,[2],inactive
same,"activity change, negative = inhibition",[3],-7.48% [at 30.8 µM]
CCOC(=O)C1(C)C=C(Nc2ccc(C(N)=O)cc2)C(=O)N1c1ccccc1 (stereo unspecified),Potency,[1],inactive
same,Potency,[2],10.7 µM (active)
same,Potency,[3],inactive
Nc1nc(N)c2c(ccc3c2ccn3Cc2cccc([N+](=O)[O-])c2)n1,Potency,[1],100 µM (active)
Cc1ccc(N2C(=O)c3ccccc3C2Nc2ccccc2F)nc1 (stereo unspecified),activation,[1],"11.4% [at 17.1 µM, percent relative to cAMP agonist control]"
same,Potency,[2],inactive
same,"activity change, negative = inhibition",[3],13.9% [at 30.8 µM]
COC(=O)c1ccc2nc(C3CCCCC3)c(Cc3ccccc3C(F)(F)F)n2c1,Potency,[4],inactive
same,Potency,[3],inactive
same,Potency,[5],inactive
C/[N+]([O-])=C/c1c(OCc2ccccc2)ccc2ccccc12,Potency,[4],inactive
same,Potency,[3],inactive
same,Potency,[5],inactive
COc1cc2c(c(OC)c1OC)C(c1ccc(C)cc1)CC(=O)O2 (stereo unspecified),activation,[1],"3.46% [at 17.1 µM, percent relative to cAMP agonist control]"
same,Potency,[2],inactive
same,"activity change, negative = inhibition",[3],6.91% [at 30.8 µM]
O=C(O)c1ccc(N/N=C/c2ccc(-c3ccc(Cl)cc3Cl)o2)cc1,Potency,[1],inactive
same,Potency,[2],inactive
same,Potency,[3],inactive
CCC(=O)N(CCC(c1ccco1)C(C)C)Cc1ccccc1 (stereo unspecified),Potency,[4],inactive
same,Potency,[5],inactive
COC(=O)c1ccc2nc(-c3ccc(C)cc3)c(Cc3cccc(F)c3)n2c1,Potency,[4],inactive
same,Potency,[5],inactive
CCOC(=O)C1Oc2ccccc2C(c2ccc(OC)cc2)=C1C(=O)OC (stereo unspecified),Potency,[4],inactive
same,Potency,[5],inactive
C=CCN1C(=O)c2cccc3c(N4CCCCC4)ccc(c23)C1=O,Potency,[1],112 µM (active)
same,Potency,[2],inactive
same,Potency,[3],inactive
O=C1CCC2CN3CCc4c([nH]c5ccccc45)C3CC2C1 (stereo unspecified),activation,[1],"-5.59% [at 17.1 µM, percent relative to cAMP agonist control]"
same,Potency,[2],inactive
same,"activity change, negative = inhibition",[3],2.15% [at 30.8 µM]
Cc1cc(C)c(S(=O)(=O)Nc2ccc3c(c2)CCC3)c(C)c1,Potency,[4],inactive
same,Potency,[5],inactive
COc1cc2cc(Oc3ccc4ccc(=O)oc4c3)c(=O)oc2cc1O,Potency,[6],2 µM (active)
same,Potency,[7],> 46 µM
same,Potency,[8],> 46 µM
same,Potency,[9],inactive
same,Potency,[10],inactive
same,Potency,[11],inactive
same,outcome,[12],inactive
same,Potency,[13],inactive
same,Potency,[14],inactive
same,outcome,[15],inactive
